Data as given in PubChem BioAssay (NCATS).
Records with an inconclusive call do not appear. Calls of active or inactive are those of the source. Unless noted, calls come from the whole dose curve; as a rule, active = well fitted curve in the direction sought with a large enough effect; inconclusive = small, poorly fitted or top-dose-only effect, or another doubt; inactive = no such curve, though single readings can be large; an effect the other way counts as inactive or inconclusive.

Key:
[1] = molecular target: T1, Hexokinase-4 (Homo sapiens) + Glucokinase regulatory protein (Homo sapiens) (UniProt P35557+Q14397); test: qHTS assay for inhibitors of recombinant human GCK-GKRP interaction: Diaphorase-coupled assay (AID 743205)
How it was run: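 Resorufin fluorescence (525/590 nm), read each minute over 30 min, reports GCK activity coupled via G6PDH and diaphorase. Reaction: 10 nM GST-GCK, 10 nM FLAG-GKRP, 5 mM glucose, 0.4 mM ATP, 0.15 mM NADP+, 0.1 mM resazurin.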

[2] = molecular target: T1, Hexokinase-4 (Homo sapiens) + Glucokinase regulatory protein (Homo sapiens); test: qHTS assay for inhibitors of recombinant human GCK-GKRP interaction: ADP-Glo assay (AID 743206);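 note: plate controls were DMSO plus enzyme for no effect and no enzyme for full effect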
How it was run: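 GST-GCK and FLAG-GKRP (15 nM each in the dispensed mix, with 2 uM S6P) react with 0.4 mM ATP and 5 mM glucose (final) in Hepes pH 7.6 for 60 min at room temperature. ADP is measured by ADP-Glo luminescence.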

[3] = molecular target: T1, Hexokinase-4 (Homo sapiens) + Glucokinase regulatory protein (Homo sapiens); test: qHTS assay for inhibitors of recombinant human GCK-GKRP interaction: HTRF assay (AID 743207);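 note: 0% = DMSO with GCK present and -100% = DMSO wells lacking GCK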
How it was run: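 HTRF read-out (ex 320 nm; 615/665 nm emission) after 60 min RT equilibration of 5 nM GST-GCK, 5 nM FLAG-GKRP, 2 uM S6P, compound and anti-FLAG/anti-GST detection antibodies; signal normalized between DMSO wells with and without GCK.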

[4] = qHTS Assay for Identifying Gametocytocidal Compounds (AID 743244);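 note: % is set by controls: 0 for no effect and ±100 for the full control effect; actives lower the fluorescent signal which means gametocytes are killed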; settings: P. falciparum 3D7 stage III-V gametocytes, alamarBlue, 72 h; max response: stronger effect = lower value
How it was run: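 Compounds are pinned into medium, gametocytes (stage III–V, 3D7, 20,000 cells/well) added, and plates held 72 h at 37 °C in 5% CO2. AlamarBlue follows for 24 h before fluorescence reading.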

[5] = qHTS assay for measurement of the activity of small molecule inhibitors on Zika virus induced Caspase-3 activity in human iPSC derived neural progenitor cells (hNPCs) (AID 1224857); note: % of control where 0% means no effect; nearly all actives have a fitted effect of over 65% in size
How it was run: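 Pretreat hNPCs with compound 1 h; infect ZIKV 2 FFU/cell; 6 h 37 C, 5% CO2; Caspase-Glo 3/7, 30 min RT; luminescence; normalize to no-virus and virus-only wells.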

[6] = qHTS assay for measurement of the activity of small molecule inhibitors on Zika virus induced Caspase-3 activity in human astrocytoma cells (AID 1224859);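 note: plate controls were ZIKV-infected untreated cells for no effect and uninfected cells for full effect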
How it was run: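 Human SNB-19 astrocytoma cells in RPMI 1640 with 10% FBS receive compound one hour ahead of Zika virus at 2 FFU/cell. After 6 h infection, caspase-3/7 activity is detected by Caspase-Glo luminescence.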

[7] = Natriuretic polypeptide receptor (hNpr1) antagonism - Pilot counterscreen GloSensor control cell line (AID 1347045; calls by dose curve; note: series mostly up to about 38 µM; % is set by controls: 0 for no effect and ±100 for the full control effect)
How it was run: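 HEK293 cGMP GloSensor cells preloaded 2 h with 2% GloSensor reagent, then compound 30 min before baseline luminescence read. Stimulated with 50 uM sodium nitroprusside, 20 min at room temperature, then read again; counterscreen for Npr1 antagonism.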

[8] = molecular target: Atrial natriuretic peptide receptor 1 (Homo sapiens) (UniProt P16066); test: Natriuretic polypeptide receptor (hNpr1) antagonism - Pilot screen (AID 1347049; calls by dose curve;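 note: agonist-evoked cGMP luminescence read 20 min after hNppA addition; series mostly up to about 58 µM; % is set by controls: 0 for no effect and ±100 for the full control effect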)
How it was run: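 HEK293 cells expressing hNpr1 and GloSensor cGMP luciferase, 1500/well, loaded with 2% GloSensor reagent 2 h, compound 30 min at room temperature; luminescence read before and 20 min after 0.1 nM hNppA stimulation.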

[9] = molecular target: Atrial natriuretic peptide receptor 2 (Homo sapiens) (UniProt P20594); test: Natriuretic polypeptide receptor (hNpr2) antagonism - Pilot subtype selectivity assay (AID 1347050; calls by dose curve; note: % is set by controls: 0 for no effect and ±100 for the full control effect)
How it was run: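 HEK293 cells expressing hNpr2 and a GloSensor cGMP luciferase sensor, 1500/well, preloaded 2 h with 2% GloSensor reagent, compound 30 min, then 1 nM hNppC for 20 min. Antagonism from luminescence after versus baseline pre-read; LOPAC in 1:5 titrations.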

Sequence of Atrial natriuretic peptide receptor 2 (Homo sapiens) (P20594 whole entry, looked up): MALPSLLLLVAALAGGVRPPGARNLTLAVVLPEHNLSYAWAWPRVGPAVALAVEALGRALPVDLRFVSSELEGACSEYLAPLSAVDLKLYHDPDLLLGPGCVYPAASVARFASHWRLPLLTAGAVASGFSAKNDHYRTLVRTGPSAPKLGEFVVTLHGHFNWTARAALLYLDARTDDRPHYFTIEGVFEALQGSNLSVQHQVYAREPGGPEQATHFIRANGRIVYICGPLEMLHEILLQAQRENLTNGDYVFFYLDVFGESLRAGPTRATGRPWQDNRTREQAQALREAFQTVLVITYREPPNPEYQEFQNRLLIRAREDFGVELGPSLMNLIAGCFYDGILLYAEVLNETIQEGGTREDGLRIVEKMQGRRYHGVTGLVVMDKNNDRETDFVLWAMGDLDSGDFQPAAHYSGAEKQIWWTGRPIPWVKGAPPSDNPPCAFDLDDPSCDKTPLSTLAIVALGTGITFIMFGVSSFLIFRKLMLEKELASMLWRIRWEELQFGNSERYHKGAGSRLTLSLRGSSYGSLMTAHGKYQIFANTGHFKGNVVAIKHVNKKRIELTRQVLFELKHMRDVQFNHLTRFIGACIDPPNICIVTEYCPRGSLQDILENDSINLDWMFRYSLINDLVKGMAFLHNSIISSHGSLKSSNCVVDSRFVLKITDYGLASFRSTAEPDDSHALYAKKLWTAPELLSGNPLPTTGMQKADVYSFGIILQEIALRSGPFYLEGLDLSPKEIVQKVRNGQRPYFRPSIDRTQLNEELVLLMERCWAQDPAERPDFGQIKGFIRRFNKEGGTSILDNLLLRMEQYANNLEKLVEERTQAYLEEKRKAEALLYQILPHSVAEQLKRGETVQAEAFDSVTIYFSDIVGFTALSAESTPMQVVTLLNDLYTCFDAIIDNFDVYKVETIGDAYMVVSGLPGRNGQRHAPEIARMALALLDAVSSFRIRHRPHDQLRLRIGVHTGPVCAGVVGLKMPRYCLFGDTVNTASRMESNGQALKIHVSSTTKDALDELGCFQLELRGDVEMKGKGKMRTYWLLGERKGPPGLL
T1 sequence (P35557 whole entry, looked up): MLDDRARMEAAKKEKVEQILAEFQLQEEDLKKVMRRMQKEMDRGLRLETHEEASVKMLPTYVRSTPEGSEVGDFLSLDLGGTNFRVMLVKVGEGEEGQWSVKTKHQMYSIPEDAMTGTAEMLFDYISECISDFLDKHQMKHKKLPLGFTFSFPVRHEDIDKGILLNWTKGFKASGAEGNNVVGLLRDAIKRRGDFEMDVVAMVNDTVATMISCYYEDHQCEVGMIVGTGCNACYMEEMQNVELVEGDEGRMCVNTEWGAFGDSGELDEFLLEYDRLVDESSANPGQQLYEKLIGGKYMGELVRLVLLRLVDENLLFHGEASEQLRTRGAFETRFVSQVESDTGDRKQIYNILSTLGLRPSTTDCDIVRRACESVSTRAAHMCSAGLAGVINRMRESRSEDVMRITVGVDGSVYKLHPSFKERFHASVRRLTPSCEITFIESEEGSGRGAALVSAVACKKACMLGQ
T1 sequence (Q14397 whole entry, looked up): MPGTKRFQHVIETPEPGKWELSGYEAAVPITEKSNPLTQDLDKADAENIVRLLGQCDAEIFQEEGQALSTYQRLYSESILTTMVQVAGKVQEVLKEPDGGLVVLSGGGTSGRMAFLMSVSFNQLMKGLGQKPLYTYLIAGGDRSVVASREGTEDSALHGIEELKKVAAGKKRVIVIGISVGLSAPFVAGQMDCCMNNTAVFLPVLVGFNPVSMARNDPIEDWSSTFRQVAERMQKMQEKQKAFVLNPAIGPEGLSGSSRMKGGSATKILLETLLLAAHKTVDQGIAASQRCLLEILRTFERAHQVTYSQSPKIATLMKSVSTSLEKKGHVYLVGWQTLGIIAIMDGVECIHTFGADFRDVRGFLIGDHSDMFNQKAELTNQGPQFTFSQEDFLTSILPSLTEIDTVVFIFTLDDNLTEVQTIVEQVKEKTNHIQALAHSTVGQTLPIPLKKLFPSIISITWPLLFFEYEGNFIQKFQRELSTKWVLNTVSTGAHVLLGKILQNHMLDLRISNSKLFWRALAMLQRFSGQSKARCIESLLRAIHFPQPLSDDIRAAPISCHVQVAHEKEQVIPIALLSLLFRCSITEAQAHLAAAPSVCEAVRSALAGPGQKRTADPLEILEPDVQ
Sequence of Atrial natriuretic peptide receptor 1 (Homo sapiens) (P16066 whole entry, looked up): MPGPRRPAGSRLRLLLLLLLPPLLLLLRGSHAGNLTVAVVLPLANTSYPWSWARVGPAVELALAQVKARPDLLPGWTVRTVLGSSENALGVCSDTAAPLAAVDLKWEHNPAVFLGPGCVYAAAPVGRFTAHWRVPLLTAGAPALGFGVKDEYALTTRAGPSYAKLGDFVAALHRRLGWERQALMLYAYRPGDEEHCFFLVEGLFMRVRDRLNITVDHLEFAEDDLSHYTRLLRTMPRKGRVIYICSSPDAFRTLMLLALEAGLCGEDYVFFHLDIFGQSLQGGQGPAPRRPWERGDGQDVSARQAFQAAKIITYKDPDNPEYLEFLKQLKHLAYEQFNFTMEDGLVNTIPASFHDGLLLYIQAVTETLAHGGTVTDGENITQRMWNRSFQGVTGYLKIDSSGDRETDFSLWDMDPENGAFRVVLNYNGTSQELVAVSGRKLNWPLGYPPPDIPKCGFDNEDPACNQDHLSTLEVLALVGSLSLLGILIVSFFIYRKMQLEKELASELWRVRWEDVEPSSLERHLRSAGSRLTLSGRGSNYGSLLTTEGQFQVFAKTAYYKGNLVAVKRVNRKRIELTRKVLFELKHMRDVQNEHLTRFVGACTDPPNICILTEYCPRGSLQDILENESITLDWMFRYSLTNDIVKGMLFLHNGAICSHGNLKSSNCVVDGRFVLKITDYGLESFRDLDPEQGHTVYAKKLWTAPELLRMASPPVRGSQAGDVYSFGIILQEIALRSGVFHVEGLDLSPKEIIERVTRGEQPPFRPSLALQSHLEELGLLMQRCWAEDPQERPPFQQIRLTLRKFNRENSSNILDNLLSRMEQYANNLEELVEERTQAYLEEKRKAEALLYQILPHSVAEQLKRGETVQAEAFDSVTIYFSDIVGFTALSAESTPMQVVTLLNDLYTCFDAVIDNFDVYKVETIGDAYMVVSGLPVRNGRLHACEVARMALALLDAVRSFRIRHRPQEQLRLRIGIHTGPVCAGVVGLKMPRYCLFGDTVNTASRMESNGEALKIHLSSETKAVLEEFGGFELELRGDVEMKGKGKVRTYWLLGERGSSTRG

[N-]=[N+]=Nc1ccc(C(=O)CSC[C@H](NC(=O)CC[C@H](N)C(=O)O)C(=O)NCC(=O)O)cc1
inactive: Potency [1] | Potency [2] | Potency [3] | max response [4] 27% | Potency [5] | Potency [6] | Potency [7] | Potency [8] | Potency [9]

OCC1NCC(O)C(O)C1O (stereo unspecified)
inactive: Potency [1] | Potency [2] | Potency [3] | max response [4] 29.9% | Potency [5] | Potency [6] | Potency [7] | Potency [8] | Potency [9]

C[C@H]1CC2C3CCC4=CC(=O)C=C[C@]4(C)[C@@]3(Cl)[C@@H](O)C[C@]2(C)[C@@]1(O)C(=O)CO (stereo partly specified)
inactive: Potency [1] | Potency [2] | Potency [3] | max response [4] -6.5% | Potency [5] | Potency [6] | Potency [7] | Potency [8] | Potency [9]

CN1CC(O)C(O)C(O)C1CO (stereo unspecified)
inactive: Potency [1] | Potency [2] | Potency [3] | max response [4] 11.6% | Potency [5] | Potency [6] | Potency [7] | Potency [8] | Potency [9]

Cn1c(=O)c2[nH]c(-c3ccc(S(=O)(=O)O)cc3)nc2n(C)c1=O
inactive: Potency [1] | Potency [2] | Potency [3] | max response [4] 26.7% | Potency [5] | Potency [6] | Potency [7] | Potency [8] | Potency [9]

C[C@H](O)C(=O)C1=Nc2c(nc(N)[nH]c2=O)NC1
inactive: Potency [1] | Potency [2] | Potency [3] | max response [4] 13.3% | Potency [5] | Potency [6] | Potency [7] | Potency [8] | Potency [9]

CC[N+](CC)(CC)CC(=O)Nc1c(C)cccc1C
inactive: Potency [1] | Potency [2] | Potency [3] | max response [4] 14.2% | Potency [5] | Potency [6] | Potency [7] | Potency [8] | Potency [9]

COc1ccccc1N1CCN(CCCCN2C(=O)c3ccccc3C2=O)CC1
inactive: Potency [1] | Potency [2] | Potency [3] | max response [4] 10.1% | Potency [5] | Potency [6] | Potency [7] | Potency [8] | Potency [9]

CC(=O)O[C@H]1Cc2ccccc2N(C(N)=O)c2ccccc21
inactive: Potency [1] | Potency [2] | Potency [3] | max response [4] 18.2% | Potency [5] | Potency [6] | Potency [7] | Potency [8] | Potency [9]

N[C@H]1CONC1=O
inactive: Potency [1] | Potency [2] | Potency [3] | max response [4] 7.19% | Potency [5] | Potency [6] | Potency [7] | Potency [8] | Potency [9]

O=C(O)/C(=C/c1c(C(=O)O)[nH]c2cc(Cl)cc(Cl)c12)c1ccccc1
inactive: Potency [1] | Potency [2] | Potency [3] | max response [4] 2.21% | Potency [5] | Potency [6] | Potency [7] | Potency [8] | Potency [9]

O=C(O)c1ccccc1Nc1ccccc1
inactive: Potency [1] | Potency [2] | Potency [3] | max response [4] 4.62% | Potency [5] | Potency [6] | Potency [7] | Potency [8] | Potency [9]

O=C(O)/C=C/c1cnc[nH]1
inactive: Potency [1] | Potency [2] | Potency [3] | max response [4] 8.66% | Potency [5] | Potency [6] | Potency [7] | Potency [8] | Potency [9]

O=C(O)C1CCNCC1
inactive: Potency [1] | Potency [2] | Potency [3] | max response [4] 10.6% | Potency [5] | Potency [6] | Potency [7] | Potency [8] | Potency [9]

CC1CCN(CC[C@H]2CCCN2S(=O)(=O)c2cccc(O)c2)CC1
inactive: Potency [1] | Potency [2] | Potency [3] | max response [4] 10.9% | Potency [5] | Potency [6] | Potency [7] | Potency [8] | Potency [9]

OC[C@H]1NC[C@@H](O)[C@@H]1O
inactive: Potency [1] | Potency [2] | Potency [3] | max response [4] 20.9% | Potency [5] | Potency [6] | Potency [7] | Potency [8] | Potency [9]

Nc1ccc2c3c(cccc13)C(=O)NC2=O
inactive: Potency [1] | Potency [2] | Potency [3] | max response [4] 4.5% | Potency [5] | Potency [6] | Potency [7] | Potency [8] | Potency [9]

N[C@@H](Cc1ccc(F)cc1)C(=O)O
inactive: Potency [1] | Potency [2] | Potency [3] | max response [4] 19.5% | Potency [5] | Potency [6] | Potency [7] | Potency [8] | Potency [9]

CCC(=O)N1CCN(C(=O)c2ccccc2)CC1
inactive: Potency [1] | Potency [2] | Potency [3] | max response [4] 9.08% | Potency [5] | Potency [6] | Potency [7] | Potency [8] | Potency [9]

N[C@@H](CCCC(=O)O)C(=O)O
inactive: Potency [1] | Potency [2] | Potency [3] | max response [4] 28.3% | Potency [5] | Potency [6] | Potency [7] | Potency [8] | Potency [9]

Cn1cc(C(=O)OCC2CCN(CCNS(C)(=O)=O)CC2)c2ccccc21
inactive: Potency [1] | Potency [2] | Potency [3] | max response [4] 28.9% | Potency [5] | Potency [6] | Potency [7] | Potency [8] | Potency [9]

C=C1C[C@@]23CC[C@H]4[C@@](C)(CCC[C@@]4(C)C(=O)O)[C@@H]2CC[C@]1(O)C3
inactive: Potency [1] | Potency [2] | Potency [3] | max response [4] 31.3% | Potency [5] | Potency [6] | Potency [7] | Potency [8] | Potency [9]

NCCCNCCCCNCCCN
inactive: Potency [1] | Potency [2] | Potency [3] | max response [4] 28.9% | Potency [5] | Potency [6] | Potency [7] | Potency [8] | Potency [9]

NC1C=CC=C(C(=O)O)C1 (stereo unspecified)
inactive: Potency [1] | Potency [2] | Potency [3] | max response [4] -5.22% | Potency [5] | Potency [6] | Potency [7] | Potency [8] | Potency [9]
